Experimental data: PMC5913336, “True equilibrium measurement of transcription factor-DNA binding affinities using automated polarization microscopy”

molecular target: Gsc (Drosophila melanogaster, UniProt P54366 267-356); assay: FP; 33 mM phosphate pH 7.0, 90 mM NaCl, 0.01% Tween 20, 0.1 mM DTT, 0.5% agarose; room temperature; settings: tags: N-GST (pGEX-6P-1, kept); dsDNA, one strand shown
Sequence (P54366 267-356): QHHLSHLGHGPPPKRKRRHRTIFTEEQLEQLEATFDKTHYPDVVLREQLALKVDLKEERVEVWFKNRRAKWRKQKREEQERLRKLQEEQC

Sequence | binding signal | Kd
AATTAATCAGAT | 1.75 Kd / Kd of best base at the position | –
AATTGATCCGAT | 12.6 Kd / Kd of best base at the position | –
AATTAATCTGAT | 1.95 Kd / Kd of best base at the position | –
AATTACTCCGAT | 24.4 Kd / Kd of best base at the position | –
AACTAATCCGAT | 2.52 Kd / Kd of best base at the position | –
AATTAATCCGTT | 1.04 Kd / Kd of best base at the position | –
AATTAATCCTAT | 2.32 Kd / Kd of best base at the position | –
AATTAATCCGAA | 1.15 Kd / Kd of best base at the position | –
AATTAAGCCGAT | 4.74 Kd / Kd of best base at the position | –
AATTAATTCGAT | 3.3 Kd / Kd of best base at the position | –
AATTTATCCGAT | 12.6 Kd / Kd of best base at the position | –
AATTAATCGGAT | 3.62 Kd / Kd of best base at the position | –
AATTCATCCGAT | 36.4 Kd / Kd of best base at the position | –
AATTAATCCGAG | 1.56 Kd / Kd of best base at the position | –
ACTTAATCCGAT | 10.4 Kd / Kd of best base at the position | –
AATCAATCCGAT | 23.5 Kd / Kd of best base at the position | –
AATTAATCCAAT | 1.29 Kd / Kd of best base at the position | –
TATTAATCCGAT | 2.48 Kd / Kd of best base at the position | –

Sequence | binding signal | Kd
AATAAATCCGAT | 8.9 Kd / Kd of best base at the position | –
AAATAATCCGAT | 4.25 Kd / Kd of best base at the position | –
AGTTAATCCGAT | 4.01 Kd / Kd of best base at the position | –
AATTAATCCGAC | 1.04 Kd / Kd of best base at the position | –
GATTAATCCGAT | 1.37 Kd / Kd of best base at the position | –
AATTAATGCGAT | 9.37 Kd / Kd of best base at the position | –
AATTAATCCGAT | – | ~3.8 nM
AATTAATACGAT | 9.77 Kd / Kd of best base at the position | –
CATTAATCCGAT | 4.41 Kd / Kd of best base at the position | –
AATTATTCCGAT | 24.5 Kd / Kd of best base at the position | –
AATTAGTCCGAT | 10.6 Kd / Kd of best base at the position | –
AATTAATCCGCT | 3.18 Kd / Kd of best base at the position | –
AATTAAACCGAT | 9.22 Kd / Kd of best base at the position | –
AATTAACCCGAT | 13.1 Kd / Kd of best base at the position | –
AATTAATCCCAT | 1.16 Kd / Kd of best base at the position | –
ATTTAATCCGAT | 3.67 Kd / Kd of best base at the position | –
AATGAATCCGAT | 42.9 Kd / Kd of best base at the position | –
AATTAATCCGGT | 1.99 Kd / Kd of best base at the position | –

molecular target: T1, Optix (Drosophila melanogaster, UniProt Q95RW8 139-229); assay: as above; settings: tags: N-GST (pGEX-6P-1, kept); dsDNA, one strand shown
T1 sequence: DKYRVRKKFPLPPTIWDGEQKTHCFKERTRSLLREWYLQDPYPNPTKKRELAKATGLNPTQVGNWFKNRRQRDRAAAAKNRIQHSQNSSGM

Sequence | binding signal
AGAGTGTTAGCT | 34.8 Kd / Kd of best base at the position
AGAGTTATAGCT | 25 Kd / Kd of best base at the position
AGAGTGAGAGCT | 35.9 Kd / Kd of best base at the position
AGAGTGAAAGCT | 1670 Kd / Kd of best base at the position
